About 900 (25%) of roughly 3,600 compounds were called active. These entries were drawn from the full list. Entries with a potency or affinity are not part of this list. A number with no mark means an inactive call. No rule for the calls is given here.

Broadly, the inhibition is the share of the control response that was lost under treatment.

The test deals with Protein Tat (Human immunodeficiency virus type 1 group M subtype B (isolate HXB2)) (UniProt P04608). In words: HIV-1 Tat–TAR interaction blockers – biochemical, fluorescence polarization, FAM-labeled TAR RNA, counter-screen for Vif-APOBEC3G degradation inhibitor project, dose response (AID 1117361). The settings on record: Tat-TAR RNA binding; series mostly up to 100 µM; inhibition: at the top concentration.
For `CC(=O)c1ccc(NC(=O)C(C)OC(=O)C(C)Oc2cccc(C)c2)cc1` (centres undefined), the molecule was called inactive. `CCCn1nc(C(=O)Nc2cc(C(=O)OC)ccc2C)c2ccccc2c1=O`: the “inhibition” value is 4.05%. The same measure, in the same setting: the value for `Cc1ccc([N+](=O)[O-])cc1NC(=O)CCSc1ccc(Cl)cc1` was 0.68%; that for `CCCCN1C2=C(C(=O)CC(C)(C)C2)C(c2ccccc2)C2=C1c1ccccc1C2=O` (centres undefined) was 6.14%. Same read-out and setting: the result for `Cc1c(NC(=O)c2cc(-c3cccs3)on2)c(=O)n(-c2ccccc2)n1C` reads 10.2%. For the molecule `CC1=C/C(=N\OS(=O)(=O)c2ccccc2)C=CC1=O`, the molecule was classed as inactive. Regarding `COC(=O)Cc1csc(Nc2c(C)n(C)n(-c3ccccc3)c2=O)n1`, the “inhibition” value is 1.67%. On to `Cc1cc(C)cc(N(C(C)C(=O)Nc2c(C)n(C)n(-c3ccccc3)c2=O)S(C)(=O)=O)c1` (centres undefined), for which the “inhibition” value was 5.46%. Still for that read-out and setting: the value for `Cc1cc(C(=O)Nc2ccc(S(=O)(=O)Nc3onc(C)c3C)cc2)cs1` was 5.46%; that for `CCOc1ccc2nc(SCc3ccc(C(=O)OC)o3)[nH]c2c1` was 26.4%; that for `COC(=O)c1ccc(Cn2c(C)cc(C)[n+]2C)o1` was 6.76%. The same measure, in the same setting: the value for `COc1ccccc1N1CCN(C(=O)c2ccoc2C)CC1` was 4.34%.

Consider `COc1ccc(S(=O)(=O)N2CCN(C(=O)c3cc4c(s3)CCC4)CC2)cc1`, for which the molecule was called inactive.

Regarding `O=C(c1ccco1)N(CCC(c1ccccc1)c1ccco1)Cc1ccc(F)cc1` (centres undefined), the “inhibition” value was 0.68%. As to `Cc1cccc(OCCC(=O)Nc2c(C)n(C)n(-c3ccccc3)c2=O)c1`, the call was inactive. In the case of `Cc1c(NC(=O)COC(=O)c2ccccc2Cl)c(=O)n(-c2ccccc2)n1C`, the result was inactive. On to `CCOC(=O)Nc1cc(C)c(Cl)cc1OC`, for which the “inhibition” value is 0.33%. For `Nc1cc(C(=O)O)ccc1N1CCCCC1`, the “inhibition” value is 2.34%.

In the case of `CC(C)(C)NC(=O)c1cc([N+](=O)[O-])ccc1N1CCCCC1`, the molecule was called inactive. With `Cc1ccc(Cn2c(SCC(C)C)nc3c2c(=O)n(C)c(=O)n3C)cc1`, the “inhibition” value was 1.35%. Turning to `CCn1c(C)cc(=S)c2ccccc21`, the “inhibition” value is 2.34%. Same read-out and setting: the value for `CCN(CC(=O)Nc1ccc(NC(C)=O)cc1)C(=O)C1CCCC1` was 13.2%; that for `O=C(Cn1c2[n+](c3ccc(C(F)(F)F)cc31)CCCCC2)Nc1c(F)cccc1F` was 4.95%. As for `Cc1ccc(C(=O)Nc2nc(=O)n(C(=O)c3ccccc3C)s2)cc1`, the result was inactive. On to `CCS(=O)(=O)c1ccc2oc(Nc3cccc(OC)c3)nc2c1`, for which the “inhibition” value is 11.6%. With `Cc1nn(Cc2ccccc2)c(C)c1NC(=O)Cn1nc([N+](=O)[O-])c(Cl)c1C`, the call was inactive.

With `O=c1[nH]nc(Cc2ncc(C(F)(F)F)cc2Cl)c2ccccc12`, the “inhibition” value is 1.67%.

In the case of `N#Cc1nc(COc2ccc(Cl)cc2Cl)oc1N1CCOCC1`, the “inhibition” value was 6.14%.

For `COc1ccc(N2CCN(c3oc(COc4ccc(Cl)cc4Cl)nc3C#N)CC2)cc1`, the “inhibition” value was 2.73%. For `O=C1CN(C(=O)CSc2nnc(C3CC3)n2-c2ccccc2)c2ccccc2N1`, the molecule was called inactive. For `Cc1nc(Nc2ccc(S(N)(=O)=O)cc2)sc1C(=O)Nc1ccccc1`, the molecule was called inactive. `O=C(Nc1cnccn1)c1csc2ccccc12`: the “inhibition” value was 6.08%. Take `Clc1ccc2c(c1)nc1n2CCCC1`: the outcome was inactive. Turning to `COc1ccc(CCNS(=O)(=O)CCNC(=O)c2ccc3c(c2)OCO3)cc1`, the molecule was called inactive. For the molecule `O=C1NCC(O)=C1C=NC12CC3CC(CC(C3)C1)C2`, the “inhibition” value was 3.67%.

On to `CCn1ncc(/C=N/NS(=O)(=O)c2ccc(Cl)cc2)c1C`, for which the outcome was inactive.

As to `C=CCN(CC=C)S(=O)(=O)c1ccc(C(=O)Nc2nnc(COC)o2)cc1`, the molecule was classed as inactive. The same measure, in the same setting: the result for `Cc1cccc(OCc2nc(C)cc(=O)[nH]2)c1` reads “inactive”.

`O=C(CNC(=O)c1ccc(Cl)cc1Cl)OCc1nnc(-c2ccccc2Br)o1`: the “inhibition” value is 3.01%. On to `Clc1ccc(-c2ccc(SCc3ccccn3)nn2)cc1`, for which the result was inactive. Same read-out and setting: the value for `CCCOc1ccccc1C1CC(=O)NC2=C1C(=O)CCC2` (centres undefined) was “inactive”.

As for `COc1ccccc1-c1nnc(SCC(=O)NCc2c(C)c(Cl)cc(C(C)C)c2O)o1`, the “inhibition” value was 13.5%. As to `O=C(Cn1c(=O)[nH]c2ccccc2c1=O)N1CCN(c2cccc(Cl)c2)CC1`, the “inhibition” value is 12.4%. Take `N#CC(C(=O)NCc1ccco1)c1nc2ccccc2nc1N1CCOCC1` (centres undefined): the “inhibition” value is 26.6%. `Cc1ccnc(-n2c(CCN3C(=O)c4ccccc4C3=O)nc3ccccc3c2=O)c1`: the “inhibition” value was 1.35%. For the molecule `CC(C)C(NC(N)=O)C(=O)NC1CCCCC1` (centres undefined), the call was inactive. Regarding `O=C(O)c1cccc(CSc2nnc(COc3ccccc3)o2)c1`, the molecule was classed as inactive. In the case of `COc1cc2c(cc1OC)C(=O)C(Br)CC2` (centres undefined), the result was inactive.

Turning to `COc1cc(NC(=O)NCCN2CCN(c3ccc(Cl)cc3)CC2)ccc1C`, the “inhibition” value was 1.35%. On the same count and under the same terms, the result for `Cc1ccc(NS(=O)(=O)c2ccc(OCC(=O)Nc3cccc([N+](=O)[O-])c3)c(C)c2)cc1` reads 17.6%. With `COc1cc(CCC(=O)Nc2cccc(C(F)(F)F)c2)cc(OC)c1OC`, the molecule was called inactive. Consider `CCNC(=S)Nc1ccc(N(c2ccccc2)C(C)C)cc1`, for which the molecule was classed as inactive. In the case of `O=C(Cn1cnc2c(nnn2Cc2ccc(Cl)cc2)c1=O)NCc1ccco1`, the “inhibition” value is 8.87%.

For `CCOC(=O)c1cc2c(n(-c3ccccc3)c1=O)CC(C)(C)CC2=O`, the “inhibition” value was 4.34%.

On to `CC1Cc2ccccc2N1Cc1nc2cc(C(F)(F)F)ccc2c(=O)[nH]1` (centres undefined), for which the “inhibition” value is 12.8%.

Regarding `CC1Cc2ccccc2N1C(=O)C1CCN(S(=O)(=O)Cc2ccccc2)CC1` (centres undefined), the “inhibition” value was 1.36%. Take `CCOc1cccc(C(=O)Nc2ccccc2OC(F)F)c1`: the “inhibition” value was 4.34%.

Regarding `CCC1(CC)C(=O)NC(=O)NC1=NCCc1ccc(O)cc1`, the call was inactive. With `Cc1noc(C)c1S(=O)(=O)Nc1ccc2c(c1)C(=O)N([C@@H](C)CO)C[C@H](C)[C@@H](CN(C)Cc1ccc(C(F)(F)F)cc1)OCCCC[C@H](C)O2`, the “inhibition” value is 0.33%.

As to `COc1cccc(-c2nc(-c3cccs3)no2)c1`, the “inhibition” value was 2.47%. `CCCCCOc1ccc(C2C(C(C)=O)=C(C)Nc3ncnn32)cc1OC` (centres undefined): the “inhibition” value was 0.68%. On the same count and under the same terms, the value for `N#Cc1ccccc1NC(=O)CNc1ccc(Cl)c(C(F)(F)F)c1` was 19.8%; that for `Cc1ccc(NC(=O)CCCCCC2NC(=O)NC2C)cc1` (centres undefined) was 4.05%. Consider `CC1CC(C)CN(C(=O)CSCC(=O)O)C1` (centres undefined), for which the result was inactive. With `CC(C)C(c1nnnn1C1CCCCC1)N1CCN(c2ncccn2)CC1` (centres undefined), the molecule was classed as inactive. Consider `O=C(CSc1c(Cl)cccc1Cl)N1CCC(c2nc3ccccc3s2)CC1`, for which the “inhibition” value was 2.7%. As for `CCN1CCC(=NNC(=O)CC23CC4CC(CC(C4)C2)C3)CC1`, the “inhibition” value was 21.8%.

`CCCCCCNS(=O)(=O)c1ccccc1Br`: the result was inactive.

Turning to `CCCC1(C(=O)O)NC(c2ccc(OC)cc2O)C2C(=O)N(c3ccc(OC)cc3)C(=O)C21` (centres undefined), the “inhibition” value was 6.08%. For `Cc1cccc2sc(NNC(=O)c3ccc(S(=O)(=O)N4CC(C)CC(C)C4)cc3)nc12` (centres undefined), the “inhibition” value is 14%. On to `Cc1cc(NC(=O)CC(CN(C)S(=O)(=O)c2ccccc2)c2ccccc2)no1` (centres undefined), for which the “inhibition” value is 6.08%. Turning to `COc1cccc(-c2nnc(SCC(=O)N3CCOCC3)o2)c1`, the “inhibition” value was 1.36%. Regarding `Cc1occc1-c1nnc(SCC(=O)N(C)C)o1`, the “inhibition” value was 5.46%. Regarding `COc1ccc(N(C(=O)c2ccccc2OC)C2C=CS(=O)(=O)C2)c(OC)c1` (centres undefined), the “inhibition” value is 6.08%. For the molecule `COc1ccc(S(=O)(=O)N(CC(=O)O)c2ccccn2)cc1`, the “inhibition” value is 3.41%. For `O=[N+]([O-])c1ccccc1NC(=S)N/N=C/c1ccc(O)c(O)c1`, the “inhibition” value was 7.42%. `Cn1ccnc1Sc1ccc(/C=N/NC(=O)c2ccccc2O)cc1[N+](=O)[O-]`: the molecule was classed as inactive. As for `Cc1cc(NC(=O)Cn2cnc3c(nnn3-c3cccc(F)c3)c2=O)no1`, the molecule was called inactive.

On to `C/C(=N\OCC(=O)NC12CC3CC(CC(C3)C1)C2)c1cc2ccccc2o1`, for which the call was inactive. For `CC1CCC(NC(=O)CCS(=O)(=O)c2ccc3c(c2)CCN3C(=O)C2CC2)CC1` (centres undefined), the “inhibition” value is 4.12%.

With `CN1CCN(NC(=O)c2ccc(S(=O)(=O)N3CC4(C)CC3CC(C)(C)C4)cc2)CC1` (centres undefined), the outcome was inactive.

Consider `COc1cc(NC(=O)CCn2c(=O)[nH]c3ccsc3c2=O)cc(OC)c1`, for which the “inhibition” value was 6.14%. Turning to `O=C(O)CCCCC1SCC2NC(=O)NC21` (centres undefined), the outcome was inactive. For `CCCN(CCC)CCCNC(=O)c1cn(CCOC)c(=O)c2c1c1ccccc1n2C`, the “inhibition” value was 4.73%. On the same count and under the same terms, the result for `Cc1cc(NC(=O)C2CCCC2)n(-c2nc3ccccc3[nH]2)n1` reads 19%; that for `O=C1CCCCC1Oc1ccc2ccc(=O)oc2c1` (centres undefined), 0.33%.

For the molecule `CSc1ccc(C2C(C#N)=C(N)Oc3c2ccc(=O)c2c(C)oc(C)c32)cc1` (centres undefined), the “inhibition” value was 6.82%. For `Cc1cc(-c2[nH]nc3c2C(c2cccc(O)c2)C(C#N)=C(N)O3)c(C)s1` (centres undefined), the “inhibition” value was 14.3%.

For the molecule `N=C(N)c1ccc(N=Nc2c(O)ccc3c2[nH]c2ccccc23)cc1`, the molecule was classed as inactive. As to `CCOC(=O)c1cc2ccc(OC)c(OC)c2c(=O)s1`, the “inhibition” value was 8.11%. `CCOC(=O)CSc1nc(CC)nc2ccccc12`: the molecule was classed as inactive. `CC(c1nnnn1C1CCCCC1)N(Cc1ccccc1)Cc1cccnc1` (centres undefined): the call was inactive. `Cc1cccc(C(=O)Nc2nnc(Cc3c[nH]c4ccccc34)s2)c1`: the molecule was classed as inactive.

For `CCNS(=O)(=O)c1ccc(-c2ccc(-n3cnnn3)cc2)cc1`, the molecule was classed as inactive.

Consider `CC(=O)c1ccc(S(=O)(=O)Nc2cccc(-c3ccc(N4CCOCC4)nn3)c2)cc1`, for which the molecule was classed as inactive. Turning to `CCC(C)n1c(-c2cccc(S(=O)(=O)N3CCOCC3)c2)n[nH]c1=S` (centres undefined), the result was inactive.

Take `O=C(Oc1cccnc1)c1ccc(Cl)cc1`: the “inhibition” value is 4.77%.

Consider `Cc1ccc(S(=O)(=O)N2CCCC2C(=O)N(C)Cc2cccs2)cc1` (centres undefined), for which the “inhibition” value was 2.03%.

For the molecule `Cc1cc(O)c(C(C)C)cc1NC1=NS(=O)(=O)c2ccccc21`, the “inhibition” value is 6.82%. Regarding `CCCCS(=O)CC(O)COCC` (centres undefined), the call was inactive.

Take `Cc1cc(Cl)c(S(=O)(=O)NCC2CCCO2)cc1OCC(=O)NC1CCCCC1` (centres undefined): the result was inactive. As for `CC(C)(C)c1ccccc1OCCOCCSc1ncccn1`, the “inhibition” value is 5.46%. With `O=C(CCCc1ccccc1)N1CCN(c2ccc([N+](=O)[O-])cc2)CC1`, the “inhibition” value is 6.82%.

Consider `CC(C)OC(=O)/C(=C\C=C\c1ccccc1)NC(=O)c1ccccc1`, for which the “inhibition” value is 3.38%.

Consider `O=C(CCc1ccc(S(=O)(=O)N2CCOCC2)cc1)OCc1nc2ccccc2s1`, for which the call was inactive. For `O=C1c2ccccc2C(Nc2ccc(F)c(Cl)c2)N1c1ccccn1` (centres undefined), the “inhibition” value was 12.2%.

On to `CCn1c(SCC(=O)n2c(C)c(C)c3ccccc32)nnc1-c1ccco1`, for which the “inhibition” value was 19.8%.

Turning to `CCCCC(=O)Nc1ccc(NC(=O)c2ccc3c(c2)OCO3)cc1OC`, the “inhibition” value is 1.35%. Take `NC(=O)c1ccccc1NC(=O)/C=C/c1ccc(Cl)cc1`: the molecule was called inactive.

For the origin of these results see PubChem BioAssay AID1117361 (Southern Research Institute, 2015).
